Test results as given in PubChem BioAssay (NCI).
About 79,000 compounds went through this panel and 15% of them were active in at least one assay; those are over-represented in the sample as a whole. Cut-off read from the data, not from the text of the source: active = growth inhibition above about 70%; inactive = the rest.

Key:
[1] = NCI Yeast Anticancer Drug Screen. Data for the rad50 strain (AID 155);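 note: 0% = growth of vehicle-only cultures of the same strain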; conditions: S. cerevisiae rad50 strain growth inhibition; at 50.0 µM; hits give high values
How it was run: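 Growth of the mutant yeast was measured after compound exposure and referenced to vehicle-treated cultures.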

[2] = NCI Yeast Anticancer Drug Screen. Data for the mec2-1 strain (AID 157); conditions: S. cerevisiae mec2-1 strain, at 50.0 µM, hits give high values
How it was run: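 Cells of the genetically defined mec2-1 yeast strain are incubated with test compound. Inhibition of growth is calculated against vehicle-treated controls.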

[3] = NCI Yeast Anticancer Drug Screen. Data for the sgs1 mgt1 strain (AID 161);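 note: 0% = growth of cultures given vehicle only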; conditions: S. cerevisiae sgs1 mgt1 strain, at 50.0 µM, hits give high values
How it was run: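 Read-out: growth inhibition vs vehicle controls. Cells: mutant yeast strain deficient in DNA damage repair.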

[4] = NCI Yeast Anticancer Drug Screen. Data for the cln2 rad14 strain (AID 165);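 note: 0% = growth equal to vehicle treated cultures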; conditions: S. cerevisiae cln2 rad14 strain, at 50.0 µM, hits give high values
How it was run: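 The screen exposed genetically defined yeast (cln2 rad14) to test compounds and scored growth inhibition relative to vehicle-treated controls.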

[5] = NCI Yeast Anticancer Drug Screen. Data for the bub3 strain (AID 167); conditions: S. cerevisiae bub3 mutant strain, at 50.0 µM, hits give high values
How it was run: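 Whole-cell yeast assay. The mutant strain was incubated with compounds, and growth inhibition was determined by comparison with vehicle-treated cells.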

[6] = NCI Yeast Anticancer Drug Screen. Data for the mlh1 rad18 strain (AID 175); conditions: S. cerevisiae mlh1 rad18 strain growth inhibition; at 50.0 µM; hits give high values
How it was run: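 Compound-treated yeast growth, normalised to vehicle controls. Strain bears defined DNA repair mutations.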

Measured: growth inhibition

CCCNc1nc(C)nc2[nH]c(Cc3ccccc3)c(C)c12
inactive: [1] 12.4% | [2] 11.9% | [3] 21.9% | [4] 0.8% | [5] 14.8% | [6] 27.1%

CCOc1ccccc1/C=C(\C#N)c1cccc(Cl)c1
inactive: [1] 42.6% | [2] 9.75% | [3] 29.9% | [4] 13.8% | [5] 19.5% | [6] -4.15%

Cc1cc(C)c(S(=O)(=O)O)cc1N
inactive: [1] -2.55% | [2] 2.1% | [3] 6.1% | [4] -42% | [5] -0.05% | [6] -26.1%

COc1cccc(C2c3cc4c(cc3OC(C)(OC)C2C)OCO4)c1 (stereo not given)
inactive: [1] 19.8% | [2] 22.8% | [3] 21.4% | [4] -83.6% | [5] 4.25% | [6] 15.8%

NC(=O)c1ccc(Cl)c([N+](=O)[O-])c1
inactive: [1] 8.2% | [2] 2.85% | [3] -7.3% | [4] 6.45% | [5] -31.3% | [6] 2.15%

CC(=O)c1ccc(Cl)c(-n2cccc2)c1
inactive: [1] 4.2% | [2] -12.1% | [3] 13% | [4] 17.6% | [5] 17.8% | [6] -0.45%

O=C1c2ccccc2-c2cc(Cl)c(Cl)cc21
inactive: [1] 13.4% | [2] 2.1% | [3] 13.7% | [4] 17.1% | [5] -1.8% | [6] -22.2%

Cc1csc2nc(-c3ccco3)nn12
inactive: [1] -3.2% | [2] -23.9% | [3] 4.55% | [4] 15.9% | [5] -13.3% | [6] 4.35%

CC1CCOC(/C=C/c2ccccc2)O1 (stereo not given)
inactive: [1] -7.9% | [2] -6.7% | [3] 5.7% | [4] 30.1% | [5] 40.8% | [6] -1.75%

COc1ccc(COC(=O)NNC(=O)C2CSC(c3ccccc3)N2C(C)=O)cc1 (stereo not given)
inactive: [1] -23.4% | [2] 6.75% | [3] -15.8% | [4] 3.4% | [5] -8.9% | [6] -10.3%

O=C(NC(CSSCC(NC(=O)OCc1ccccc1)C(=O)O)C(=O)O)OCc1ccccc1 (stereo not given)
inactive: [1] -8.6% | [2] -31.4% | [3] -2.4% | [4] -4.1% | [5] -33% | [6] -25.2%

CCN(CC)CCOC(=O)c1noc2cc([N+](=O)[O-])ccc12
inactive: [1] 0.7% | [2] 12.9% | [3] -1.25% | [4] -23.7% | [5] 5% | [6] 9.85%

O=C(C(=NC12CC3CC(CC(C3)C1)C2)NNc1ccc([N+](=O)[O-])cc1[N+](=O)[O-])C(Br)C(=O)c1ccccc1 (stereo not given)
inactive: [1] 47.2% | [2] 45.9% | [3] 56.2% | [4] 3.25% | [5] 51.5% | [6] 39.9%

Cc1cc(N(CCC#N)CCC#N)ccc1/C(N=Nc1cccc(Cl)c1)=N/NC(=O)c1cc(Cl)ccc1O
inactive: [1] 21% | [2] 4.9% | [3] 26.8% | [4] 10.3% | [5] 33.6% | [6] -59.4%

CCN(CC)C1Oc2cc3c(cc2C(c2cc(OC)c(O)c(OC)c2)C1C)OCO3 (stereo not given)
inactive: [1] -14.6% | [2] -23.9% | [3] -7.7% | [4] 3.35% | [5] -7.1% | [6] 3.85%

COC(OC)C1OC(C)(C)OC1C(OS(=O)(=O)c1ccc(C)cc1)C1COC(C)(C)O1 (stereo not given)
inactive: [1] -14.7% | [2] -7.8% | [3] 6.45% | [4] 1.95% | [5] 1.6% | [6] 12.7%

CC1=C(CN(CC(=O)O)CC(=O)O)C(=O)C(C(C)C)=C/C1=C(\c1ccccc1S(=O)(=O)O)c1cc(C(C)C)c(O)c(CN(CC(=O)O)CC(=O)O)c1C
inactive: [1] -3.55% | [2] -24.8% | [3] 11.4% | [4] 4.2% | [5] 0.75% | [6] -8.7%

O=C(c1ccncc1)n1nc(-c2ccccc2)c(N=Nc2ccccc2[N+](=O)[O-])c1-c1ccccc1
inactive: [1] -1.75% | [2] -16.8% | [3] -9.3% | [4] 1.65% | [5] 30.3% | [6] 1%

Cc1ccc(OC(=O)c2cc([N+](=O)[O-])cc([N+](=O)[O-])c2)cc1
inactive: [1] 4.4% | [2] -0.5% | [3] 13.3% | [4] -12.8% | [5] 2% | [6] -0.7%

Cc1c(C(=O)CC2OC(=O)C(Cl)=C2Cl)c2ccccc2n1C(=O)Nc1ccc(Cl)cc1 (stereo not given)
inactive: [1] 15.8% | [2] -6.75% | [3] 11.1% | [4] -32.4% | [5] 5.05% | [6] 5.3%

CCCCOCCOC(=O)c1ccccc1C(=O)OCCOCCCC
inactive: [1] -5.75% | [2] -42.4% | [3] -49.4% | [4] -49% | [5] -23.1% | [6] -25%

Cc1c2sc3ccccc3[nH]c2nc2[nH]c3ccccc3sc12
inactive: [1] -24.9% | [2] -10.7% | [3] -25.1% | [4] 2.35% | [5] 11% | [6] 0.95%

CCOc1ccc(CC(=O)Nc2cc([N+](=O)[O-])ccc2NCCN(CC)CC)cc1
inactive: [1] -18.2% | [2] -10.4% | [3] -8.6% | [4] -53.8% | [5] 0.2% | [6] -3.85%

CCCC(=O)N(C)c1ccccc1
inactive: [1] 7.5% | [2] -11.1% | [3] -1.85% | [4] -29.4% | [5] 6.35% | [6] -8.35%

O=C(O)COc1ccc(I)cc1I
inactive: [1] 23.3% | [2] -8.05% | [3] -4.85% | [4] -37.5% | [5] 23.6% | [6] 19.2%

Cc1ccc([N+](=O)[O-])cc1Br
inactive: [1] 0.3% | [2] -16.1% | [3] -0.5% | [4] -11.8% | [5] 5.5% | [6] 4%

Cc1cc2nc3c(=O)[nH]c(=O)nc-3n(CC(O)C(O)C(O)C(O)CO)c2cc1C (stereo not given)
inactive: [1] 33.5% | [2] 3.2% | [3] -14.4% | [4] 7.05% | [5] -7.7% | [6] 23.2%

CCCCCOC(=S)S.[Ag]
inactive: [1] -5.65% | [2] -15.2% | [3] -1.55% | [4] 13.2% | [5] -16.2% | [6] -8.4%

O=S(=O)(OCC1CC2CCC1CC2)c1ccc(Br)cc1 (stereo not given)
inactive: [1] -17.1% | [2] 1.9% | [3] 9.35% | [4] 0.8% | [5] 10.2% | [6] -22.9%

CSc1ccc(NC(=O)Oc2ccc(NC(C)=O)cc2)cc1
inactive: [1] 8.55% | [2] -0.95% | [3] 6.05% | [4] 14.4% | [5] 22.8% | [6] 4.45%

c1ccc2c(CCNC3=NCCO3)cccc2c1
inactive: [1] -11.1% | [2] -16.6% | [3] -10.8% | [4] -7.5% | [5] -1.6% | [6] 1.45%

CC1=CC=NN2C(=O)[C@H](C)C2C1 (stereo not given in full)
inactive: [1] 5.8% | [2] 0.75% | [3] 0.3% | [4] 10.3% | [5] -9.05% | [6] 9.6%

COC[C@@H](N=Cc1ccc(OC)cc1)C(C)C
inactive: [1] -12.2% | [2] -19.4% | [3] -49.6% | [4] -28.8% | [5] 25.9% | [6] -30.5%

CCCCN(CCCC)C(=O)/C=C\C(=O)O
inactive: [1] -6.6% | [2] 1% | [3] -0.2% | [4] 28.1% | [5] -1.2% | [6] 4.9%

CCc1ccc2[nH]c(C(=O)O)cc2c1
inactive: [1] -15.4% | [2] -18.4% | [3] -1.75% | [4] -11.8% | [5] -21.6% | [6] 4.45%

COC1(OC)CC2C(=O)N(Cc3ccccc3)C1C(S(=O)(=O)c1ccccc1)C2S(=O)(=O)c1ccccc1 (stereo not given)
inactive: [1] 27.6% | [2] 29.5% | [3] 45.5% | [4] -31.7% | [5] 50.2% | [6] 64.8%

CN(C)CCCNC(=O)CCNC(=O)c1cc(NC(=O)c2cc(NC(=O)c3cc(NC(=O)c4nc(NC(=O)CCCNC(=O)c5cc(NC(=O)c6cc(NC(=O)c7cc(NC(=O)c8nccn8C)cn7C)cn6C)cn5C)cn4C)cn3C)cn2C)cn1C
inactive: [1] -17.3% | [2] -31.9% | [3] 23.1% | [4] 28.8% | [5] 15.3% | [6] -46.4%

CCCCCCCCCc1ccc(COCCCC)cc1
inactive: [1] 21.9% | [2] 55.1% | [3] 56.1% | [4] 50.1% | [5] 49.5% | [6] 48.8%

C=CCOC(=O)CC(=C)C(=O)OCC=C
inactive: [1] 8.5% | [2] 26.4% | [3] -8.95% | [4] -4.7% | [5] -5.65% | [6] -3.55%

CC(=O)OCC1OC(n2c(C)c(C(C)=O)c(-c3ccc(Cl)cc3)c(C#N)c2=S)C(OC(C)=O)C(OC(C)=O)C1OC(C)=O (stereo not given)
inactive: [1] -37.9% | [2] -9.55% | [3] -2.1% | [4] 12.2% | [5] 9.15% | [6] -2.65%
